Compound activity (PubChem)
In the library only some 1.2% were active in any assay of this set; here they are far more common.
GCN5L2 inh – inhibitors of human GCN5L2 histone acetyltransferase; Q92830; GCN5L2 HAT assay, ThioGlo1 CoA-SH fluorescence; Potency, µM (highest dose often 58.9 µM), most hits filed as inhibitors; 390,000 compounds, 0.21% hits; AID 504327
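Compounds, pin-transferred from DMSO stocks, meet 20nM GCN5L2 for 15 min before the reaction begins with H3(1-25) peptide (75uM) and acetyl-CoA (70uM). Thiol-reactive ThioGlo1 reports CoA release over 20 min at room temperature.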
PI4K2A block – inhibitors of human PI4K2A; Q9BTU6; 420,000 compounds, 0.13% hits; purified PI4K2A, ADP-Glo luminescence, 1 h; hits give low values; AID 1346378; activity change, negative = inhibition, % at 76.9 µM; in the data active means activity change below about -50%; inconclusive means mostly about -30% to -49%
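PI4K2A activity was measured by ADP-Glo luminescence: enzyme (4 ug/mL stock) and phosphatidylinositol (1.2 mM stock) in Tris pH 7.5/MgCl2/EGTA/Triton X-100 buffer were reacted with ATP (300 microM stock) for one hour at ambient temperature.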
RGS12 GoLoco inh – blocks human Gai1 binding to RGS12 GoLoco peptide, red readout. P63096. Gai1:RGS12 GoLoco peptide FP, rhodamine, 10 min. Potency, µM (doses to about 61.6 µM), most hits filed as inhibitors. 230,000 compounds, 0.44% hits. AID 880; active means well fitted inhibition curve with a large enough effect, not every such curve was filed as active; inactive means no such curve, though single readings can be large or run the other way; further: nearly all actives have a fitted effect of over 30% in size
Target sequence (P63096 whole entry, looked up): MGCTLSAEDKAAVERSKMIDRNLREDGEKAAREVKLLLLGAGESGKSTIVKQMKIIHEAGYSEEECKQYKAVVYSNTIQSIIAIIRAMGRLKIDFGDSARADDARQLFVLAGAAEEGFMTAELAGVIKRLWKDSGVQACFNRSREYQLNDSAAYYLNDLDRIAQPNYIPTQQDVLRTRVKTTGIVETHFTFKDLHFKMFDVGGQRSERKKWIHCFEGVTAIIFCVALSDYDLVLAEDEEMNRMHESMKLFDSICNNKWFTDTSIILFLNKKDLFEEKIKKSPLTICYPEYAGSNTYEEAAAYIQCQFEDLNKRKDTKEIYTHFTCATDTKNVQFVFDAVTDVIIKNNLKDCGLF
Pin1 inhibitor – blocks the human prolyl isomerase Pin1; Pin1 FP peptide displacement, HiFluor488, 10 min; Potency, µM (doses to about 115 µM), most hits filed as inhibitors; Q13526; 390,000 compounds, 0.009% hits; active means well fitted inhibition curve with a large enough effect in the polarisation, with a control signal flat, not every such curve was filed as active; inconclusive means small, poorly fitted or top-dose-only effect, or effect the other way, or a change in a side signal; inactive means no such curve, though single readings can be large or run the other way; the % refers to the polarisation
Target sequence (Q13526 whole entry, looked up): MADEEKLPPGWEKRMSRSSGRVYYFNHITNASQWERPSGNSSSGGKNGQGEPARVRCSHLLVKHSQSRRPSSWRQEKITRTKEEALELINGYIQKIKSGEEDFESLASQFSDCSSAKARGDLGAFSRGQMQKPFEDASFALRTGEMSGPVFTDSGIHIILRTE
PI5P4K alpha inh – PI5P4K alpha (human) kinase inhibition; P48426; PI5P4Kalpha enzyme, ADP-Glo luminescence, 60 min; hits give low values; max response, %; 330,000 compounds, 1.2% hits; AID 652105; active means max response of -50% or lower; inconclusive means between -30% and -50%; inactive means -30% or higher; further: value at the top dose of about 77 µM
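Enzyme plus substrate dispensed, test compounds pinned in, then ATP (5 microM final) added. After 60 min at RT, ADP-Glo reagent 1 for 45 min and reagent 2 for 30 min preceded luminescence imaging.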
Tb PGK inh – inhibitors of T. brucei phosphoglycerate kinase; P07378; PGK/GAPDH coupled, Kinase-Glo luminescence, 60 min; Potency, µM (series often up to 57.5 µM), most hits filed as inhibitors; 380,000 compounds, 0.043% hits; further: nearly all actives have a fitted effect of over 60% in size
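Recombinant glycosomal PGK reaction used 1,3-bisphosphoglycerate generated in-well by GAPDH (100nM final) in 100mM TEA pH 7.6, 5mM MgCl2, 0.01% Tween-20. After 60 minutes at room temperature, ATP was read by Kinase-Glo Plus luminescence end-point.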
ADP-Glo interf – interferes with ADP-Glo detection without enzyme present | shares compounds with PI5P4K alpha inh | ADP-Glo detection counter-screen, luciferase luminescence, no enzyme | Potency, µM (highest dose often 76.9 µM), most hits filed as inhibitors | 1,100 tested, under 10 active
Hits are given with their value; i = inactive; ? = inconclusive; nt = no result given; [ ] = dose if it differs, or a comment. Unless noted, the call rests on the fitted dose curve; in most records, active means well fitted curve in the direction sought with a large enough effect; inconclusive means small, poorly fitted or top-dose-only effect, or another doubt; inactive means no such curve, though single readings can be large; an effect the other way counts as inactive or inconclusive.

SMILES	GCN5L2 inh	PI4K2A block	RGS12 GoLoco inh	Pin1 inhibitor	PI5P4K alpha inh	Tb PGK inh	ADP-Glo interf
Cc1ccc(-n2c(SCC(=O)Nc3ccc4c5c(cccc35)CC4)nc(O)cc2=O)cc1	i	i	i	i	-51	i	i
COC(=O)c1[nH]c2cc(OC)c(OC)cc2c1/C=N/Nc1ccccc1	i	i	nt	i	i	i	nt
CN1CCN(C(CNC(=O)C(=O)Nc2ccccc2)c2ccc3c(c2)OCO3)CC1 (stereo unspecified)	i	i	nt	i	nt	i	nt
Cc1c(C(=O)O)oc2c1-c1nn(Cc3ccc(Cl)cc3)cc1CC2	i	i	nt	i	nt	nt	nt
Cc1nnc(SCC(=O)Nc2sc3c(c2C(N)=O)CCCC3)[nH]c1=O	i	i	i	i	?	i	nt
O=C(CSc1nc2[nH]c(=O)cc(O)c2s1)Nc1ccc(Br)cc1	i	i	nt	i	-52	i	i
CCOC(=O)c1ccc(S(=O)(=O)N2CCN(C3CCCC3)CC2)cc1	i	i	i	i	i	i	nt
Cn1c(=O)c2[nH]c(Br)nc2n(C)c1=O	i	i	nt	nt	nt	nt	nt
COc1ccc(OC)c(NC(=O)COC(=O)c2cc3c(s2)CCC3)c1	i	i	i	?	-83	?	i
O=C(Nc1ccc(S(=O)(=O)Nc2nccs2)cc1)c1nn(-c2ccc(F)cc2)ccc1=O	i	i	nt	?	-70	i	i
Cc1nn(-c2ccccc2)c2nc(=O)n(-c3ccccc3)cc12	i	i	i	i	nt	i	i
CC(=O)NS(=O)(=O)c1ccc(NC(=O)c2ccccn2)cc1	i	i	i	i	i	i	nt
CCC1CCCCN1CCCNC(=O)C1CCN(Cc2nc(-c3ccc(Cl)cc3)oc2C)CC1 (stereo unspecified)	i	i	nt	i	i	i	nt
C[n+]1c(/C=C/c2ccc3c(c2)OCO3)ccc2ccccc21	?	i	i	i	i	i	nt
CCCS(=O)(=O)N1CCN(c2cc3c(cc2[N+](=O)[O-])n(C)c(=O)n3C)CC1	i	i	i	i	i	i	nt
COc1ccc(CCNC(=O)C2CC(c3cccc(F)c3)=NO2)cc1 (stereo unspecified)	i	i	i	i	?	i	i
CN1CCN(S(=O)(=O)c2ccc(N3CCc4ccccc4C3)nc2)CC1	i	i	i	i	-69	i	i
COc1cc(Cl)c(C)cc1NC(=O)CSc1sc2c(O)cc(=O)[nH]c2c1C#N	?	i	nt	?	-73	i	i
CSc1nnc2c(=O)[nH]c(=O)n(C)c2n1	nt	i	nt	i	i	i	nt
CC(=O)c1cc(CN2C(=O)c3ccccc3C2=O)cs1	i	i	i	i	i	i	nt
O=C(NC(=S)Nn1cnnc1)c1ccccc1Cl	i	i	i	i	i	i	nt
Cc1ccc(-n2c(SCC(=O)Nc3ccc4c5c(cccc35)CC4)nc(O)c(C)c2=O)cc1	i	i	i	i	i	i	nt
Cc1ccccc1NC(=O)CSc1nc2[nH]c(=O)cc(O)c2s1	i	i	nt	i	-62	i	i
O=C(NCc1cccc(F)c1)Nc1nnc([C@H]2C[C@H](O)[C@@H](CO)O2)s1	nt	i	nt	nt	-50	nt	i
CC(C)C1Nc2ccc(C(=O)O)cc2C2C=CCC21 (stereo unspecified)	i	i	i	?	?	i	nt
SMILES	GCN5L2 inh	PI4K2A block	RGS12 GoLoco inh	Pin1 inhibitor	PI5P4K alpha inh	Tb PGK inh	ADP-Glo interf
COc1cc(C(O)c2nc(/C=C/c3ccccc3)cs2)ccc1F (stereo unspecified)	nt	i	nt	nt	i	nt	nt
Fc1ccccc1COc1ccc(-c2nnn(Cc3ccccc3F)n2)cc1	i	i	i	i	i	i	nt
COCCNc1nc(NCCOc2ccccc2)c2sc(-c3ccccc3)cc2n1	nt	i	nt	nt	nt	nt	i
COc1ccccc1CNc1nc(NCc2ccccc2)nc2ccsc12	nt	i	nt	nt	nt	nt	i
COc1ccccc1CNc1nc(NCc2cccc(OC)c2OC)c2sccc2n1	nt	i	nt	nt	nt	nt	i
CCN(CC)C(=O)c1cc(Cl)ccn1	i	i	i	i	?	i	i
Cc1ccc(NC(=O)Cn2c(C)cc(C)c(C#N)c2=O)c(Cl)c1	i	i	i	i	nt	i	nt
CC(=O)Nc1cccc(-c2ccnc3c2CC(C(=O)NCc2ccco2)O3)c1 (stereo unspecified)	nt	i	nt	nt	-50	nt	i
CNC(=O)COC(=O)c1cc(-c2ccco2)nc2ccccc12	i	i	i	?	-87	?	i
COc1ccc(S(=O)(=O)N(C)C[C@@H]2OCCCC[C@@H](C)Oc3ccc(NC(=O)NC(C)C)cc3C(=O)N([C@H](C)CO)C[C@@H]2C)cc1	nt	i	nt	nt	i	i	nt
FC(F)C(F)(F)Oc1cccc(Nc2nccn3c(-c4cccc5cccnc45)cnc23)c1	nt	i	nt	nt	i	nt	nt
O=C(Nc1nnc(-c2ccc(Cl)cc2)o1)c1nc2ccccc2s1	i	i	i	i	-50	i	i
N#Cc1ccccc1OCc1cn(CC(=O)c2ccc(O)cc2)nn1	nt	?	nt	i	-58	i	i
Cc1ccccc1NC(=O)Cc1nc(COC(=O)c2ccc(NC(N)=O)cc2)cs1	i	i	nt	i	-56	i	i
COc1cccc(CNc2nc(NC(C)C)nc3ccsc23)c1	nt	i	nt	nt	nt	nt	i
CN(C(=O)CSc1nnc(Nc2ccccc2)s1)c1c(N)n(Cc2ccccc2)c(=O)[nH]c1=O	i	i	i	i	i	i	nt
CC(=O)Nc1ccc2nc(SCC(=O)NCCOc3ccccc3)sc2c1	i	i	i	i	-61	i	i
O=C(NC1CCN(C(=O)Nc2ccccc2Cl)CC1)c1ccccc1	i	i	i	i	i	i	nt
CC(C)N(CCC(=O)c1ccc2ccccc2c1)Cc1ccccc1	?	i	i	?	-89	i	i
O=Cc1ccc(N2N=C(c3ccccc3)CC2c2ccccc2)cc1 (stereo unspecified)	i	i	nt	i	i	i	nt
O=C(COc1ccccc1Cl)c1ccc[nH]1	i	i	i	i	-51	i	i
CC(=O)c1ccc(NC(=O)c2noc3c2CCC3)cc1	?	i	i	?	-58	i	i
Cc1cc(C)cc(N(CC(=O)NC2CCC(C)CC2)S(=O)(=O)c2ccc([N+](=O)[O-])cc2)c1 (stereo unspecified)	nt	i	nt	nt	nt	nt	nt
CN1CCC(=C(c2ccccc2)c2ccc(Br)cc2)CC1	nt	i	nt	i	i	i	nt
COC(=O)CSc1nc(C)cc(C)n1	i	i	i	i	-67	i	i
CCOc1ccc(-c2nc(S(=O)(=O)c3ccccc3)c(NC)o2)cc1	i	i	nt	i	i	i	nt
